Measurements as given in the supplement of paper PMC10681739.

molecular target: RUNX1 (UniProt Q01196); test: RUNX1 binding intensity (PBM fluorescence), RUNX1 alone (arbitrary fluorescence units); higher = stronger binding; settings: RUNX1 concentration 2 nM; ETS1 concentration 0 nM
Method: (§1)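 Cooperative gcPBM on 36-bp genomic probes with neighbouring ETS1 and RUNX1 sites. Recombinant human RUNX1 (2 nM) was incubated alone or with ETS1 (25 nM) and detected with anti-RUNX1 antibody plus Alexa488 secondary. Values are medians over 4 replicate spots; the RUNX1+ETS1 data were normalised to the RUNX1-only data. The probes sit in constant array flanks that are not printed.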
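Throughout, for RUNX1 binding intensity (PBM fluorescence) in presence of ETS1, normalised to RUNX1-only experiment: Full-length recombinant human ETS1 or RUNX1 bound to double-stranded 36-bp genomic probes on microarrays, detected by protein-specific primary antibody and Alexa488 secondary, spot fluorescence as median of four replicate spots.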
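Throughout, for RUNX1 binding intensity (PBM fluorescence), RUNX1 alone: Full-length recombinant human RUNX1 bound to double-stranded 36-bp genomic probes on a high-density microarray, scored as Alexa488 fluorescence per spot via anti-RUNX1 antibody, median of four replicate spots.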

Sequence of RUNX1 (Q01196 whole entry): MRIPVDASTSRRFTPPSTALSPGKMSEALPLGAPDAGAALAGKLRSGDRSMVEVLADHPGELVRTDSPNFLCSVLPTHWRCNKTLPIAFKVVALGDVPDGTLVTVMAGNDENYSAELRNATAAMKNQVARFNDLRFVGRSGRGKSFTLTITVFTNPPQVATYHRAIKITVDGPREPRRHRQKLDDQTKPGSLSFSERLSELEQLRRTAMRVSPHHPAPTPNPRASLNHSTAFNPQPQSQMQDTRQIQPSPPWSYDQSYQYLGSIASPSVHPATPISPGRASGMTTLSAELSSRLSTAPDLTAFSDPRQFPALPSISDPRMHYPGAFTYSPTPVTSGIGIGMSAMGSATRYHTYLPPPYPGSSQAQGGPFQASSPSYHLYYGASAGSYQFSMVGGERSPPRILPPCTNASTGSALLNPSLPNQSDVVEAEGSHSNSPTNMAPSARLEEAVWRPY

| Sequence | RUNX1 binding intensity |
| --- | --- |
| AATGAAGGAGGGGCAGGATGTGGTCTTGGTGAATCA | 746 |
| CAGATCTGAAAGGGAAGTGGTTTCAAGAGGGTTCTT | 729 |
| GGGTCGCGGCCTTCCGGCGAACGCGGTTACCGTGGA | 853 |
| GGAACAGGAAGCGGCAGAAATAGCAGCCACCGCGGC | 819 |

molecular target: RUNX1 (UniProt Q01196); test: RUNX1 binding intensity (PBM fluorescence) in presence of ETS1, normalised to RUNX1-only experiment (arbitrary fluorescence units); higher = stronger binding; settings: RUNX1 concentration 2 nM; ETS1 concentration 25 nM
Method: as §1

| Sequence | RUNX1 binding intensity |
| --- | --- |
| TTGAATATGAAAGGAAGTGGTTAGGTGATGTGTTCT | 1350 |
| GATGCTTGTTCAGGATGCGGTTTCTTGCAGCAAGTT | 5090 |
| TCCTGCCCTCCCATCCTGTGGTCAGAGGCCAGGGCT | 1580 |
| ATGCCTGTAGGAGGATGTGGTTTCTACACAACTCTG | 1400 |
| GGCTTCCGCCTGCCGAGCGGCCCCGGACCGCAGGCC | 1980 |
| TGAGGGGCTCGCCGGGAAATGTGGTTTAGCGGCCCT | 2000 |
| ATCTTTTGATGAGGATGTGGTTTCCAGGCAGGTGCT | 1620 |
| GGCGGTGCACTCTGGGAAATGTGGTTTTCGCGGCGC | 1500 |
| CAGGAGCAGTGTAGAGGAAGTGGTTTCCATCACGGA | 1410 |
| CGTTTCCTGTCTGGGACTGCGCCCACGCGGTCACGT | 2450 |
| CGGCGCCTTCCGCAGAGGGACTGCGGCTTTCTGCGC | 1390 |
| CATGGGGAGGAGGAAGTGGTGGCGGCCGCAGGCCAG | 1070 |
| TCTGGATTTCCTGTGGGGCTCTCCCACAAGCAGTAC | 1390 |
| ATAGACCCAGCCCGTCCGGTAACCGCGCTCCTCGAT | 913 |
| GGGAGGTGTCCAGGAAGTGGTTGGAGAGTCTGGTCT | 1020 |
| GTGAGAGGAAGTGGGCGCTGGTTTAATGTGGTCAGC | 2360 |
| AAACCCCAAACAGGAAGTGGTAAAGCAACCTGCATC | 7980 |
| GCCACATATTTCCTGTGACAACCCTGTGGTGTGGCT | 1640 |
| CTTAGCACTTCAGCCGGAAACCACAGCATACATTTC | 2310 |
| ACAGATAGTGATATCCTGTGGTCAATTCCCTCCCCT | 2280 |

| Sequence | RUNX1 binding intensity |
| --- | --- |
| ATTCCTAGAGAGGAAATGCGGGCTCAGGGTGTCGGC | 897 |
| CTCTCACTTCCCGTGTGAGAAAAACCACAGAAAAGC | 4200 |
| AAGGCAAACAGGAAATCATAACCACAAACCAGGAAC | 21700 |
| TCACATTTTGCCGGATGTGGGTTGAGGGCATGCTGC | 8730 |
| TCCGGAAGTCGGAGGAACACCCCAGCCGCCGCAGCC | 988 |
| GTTGCAGGAAACGATGGGTTTTGTGGTATGAACTGC | 1700 |
| TACCTAGACCCTTTCCGCCCTTACCGCGGCCAGACA | 1410 |
| AATGAAGGAGGGGCAGGATGTGGTCTTGGTGAATCA | 1440 |
| CACCTCCTCTCCGGATGCGGTTTGTTCTGCTTGTAG | 6810 |
| TCAAGAAAACAGGAAACTCTCAAAACCAAGTTCTGA | 931 |
| CAGATCTGAAAGGGAAGTGGTTTCAAGAGGGTTCTT | 865 |
| ACGTCAGCATCCGCCGGGCTCGCGGTAAGGTGTGAG | 1280 |
| TGGGTGCCGGATTCGGTGAGTGTGGTTCTCATGATG | 895 |
| GCCGCCGTTTCCTGATTGGTTGTGGGTGGCTACCTC | 1660 |
| GGGTCGCGGCCTTCCGGCGAACGCGGTTACCGTGGA | 1380 |
| CAGAGCCAAACATGCGGAAGTGGTTACGTGTACTAG | 1900 |
| CATAGACCGGATGCCTCGTCAACCACAGAAACCAAT | 2940 |
| GGAACAGGAAGCGGCAGAAATAGCAGCCACCGCGGC | 1310 |
| CACTCCCCGAATCCGGTCTGCGGCGCGCTCGGGGCC | 1250 |
